Laboratory results reported in ChEMBL document CHEMBL1961873, “Compounds: GSK PKIS; Assays: Nanosyn kinase panel” (2012).

Legend:
[1] = system: Proto-oncogene tyrosine-protein kinase receptor Ret (Homo sapiens), P07949 [Y791F]; conditions: at 1 µM
[2] = biological target: Macrophage-stimulating protein receptor (Homo sapiens) (UniProt Q04912); conditions: at 0.1 µM
[3] = biological target: Macrophage-stimulating protein receptor (Homo sapiens) (UniProt Q04912); conditions: at 1 µM
[4] = biological target: Proto-oncogene tyrosine-protein kinase ROS (Homo sapiens) (UniProt P08922); conditions: at 0.1 µM
Sequence of Proto-oncogene tyrosine-protein kinase ROS (Homo sapiens) (P08922 whole entry): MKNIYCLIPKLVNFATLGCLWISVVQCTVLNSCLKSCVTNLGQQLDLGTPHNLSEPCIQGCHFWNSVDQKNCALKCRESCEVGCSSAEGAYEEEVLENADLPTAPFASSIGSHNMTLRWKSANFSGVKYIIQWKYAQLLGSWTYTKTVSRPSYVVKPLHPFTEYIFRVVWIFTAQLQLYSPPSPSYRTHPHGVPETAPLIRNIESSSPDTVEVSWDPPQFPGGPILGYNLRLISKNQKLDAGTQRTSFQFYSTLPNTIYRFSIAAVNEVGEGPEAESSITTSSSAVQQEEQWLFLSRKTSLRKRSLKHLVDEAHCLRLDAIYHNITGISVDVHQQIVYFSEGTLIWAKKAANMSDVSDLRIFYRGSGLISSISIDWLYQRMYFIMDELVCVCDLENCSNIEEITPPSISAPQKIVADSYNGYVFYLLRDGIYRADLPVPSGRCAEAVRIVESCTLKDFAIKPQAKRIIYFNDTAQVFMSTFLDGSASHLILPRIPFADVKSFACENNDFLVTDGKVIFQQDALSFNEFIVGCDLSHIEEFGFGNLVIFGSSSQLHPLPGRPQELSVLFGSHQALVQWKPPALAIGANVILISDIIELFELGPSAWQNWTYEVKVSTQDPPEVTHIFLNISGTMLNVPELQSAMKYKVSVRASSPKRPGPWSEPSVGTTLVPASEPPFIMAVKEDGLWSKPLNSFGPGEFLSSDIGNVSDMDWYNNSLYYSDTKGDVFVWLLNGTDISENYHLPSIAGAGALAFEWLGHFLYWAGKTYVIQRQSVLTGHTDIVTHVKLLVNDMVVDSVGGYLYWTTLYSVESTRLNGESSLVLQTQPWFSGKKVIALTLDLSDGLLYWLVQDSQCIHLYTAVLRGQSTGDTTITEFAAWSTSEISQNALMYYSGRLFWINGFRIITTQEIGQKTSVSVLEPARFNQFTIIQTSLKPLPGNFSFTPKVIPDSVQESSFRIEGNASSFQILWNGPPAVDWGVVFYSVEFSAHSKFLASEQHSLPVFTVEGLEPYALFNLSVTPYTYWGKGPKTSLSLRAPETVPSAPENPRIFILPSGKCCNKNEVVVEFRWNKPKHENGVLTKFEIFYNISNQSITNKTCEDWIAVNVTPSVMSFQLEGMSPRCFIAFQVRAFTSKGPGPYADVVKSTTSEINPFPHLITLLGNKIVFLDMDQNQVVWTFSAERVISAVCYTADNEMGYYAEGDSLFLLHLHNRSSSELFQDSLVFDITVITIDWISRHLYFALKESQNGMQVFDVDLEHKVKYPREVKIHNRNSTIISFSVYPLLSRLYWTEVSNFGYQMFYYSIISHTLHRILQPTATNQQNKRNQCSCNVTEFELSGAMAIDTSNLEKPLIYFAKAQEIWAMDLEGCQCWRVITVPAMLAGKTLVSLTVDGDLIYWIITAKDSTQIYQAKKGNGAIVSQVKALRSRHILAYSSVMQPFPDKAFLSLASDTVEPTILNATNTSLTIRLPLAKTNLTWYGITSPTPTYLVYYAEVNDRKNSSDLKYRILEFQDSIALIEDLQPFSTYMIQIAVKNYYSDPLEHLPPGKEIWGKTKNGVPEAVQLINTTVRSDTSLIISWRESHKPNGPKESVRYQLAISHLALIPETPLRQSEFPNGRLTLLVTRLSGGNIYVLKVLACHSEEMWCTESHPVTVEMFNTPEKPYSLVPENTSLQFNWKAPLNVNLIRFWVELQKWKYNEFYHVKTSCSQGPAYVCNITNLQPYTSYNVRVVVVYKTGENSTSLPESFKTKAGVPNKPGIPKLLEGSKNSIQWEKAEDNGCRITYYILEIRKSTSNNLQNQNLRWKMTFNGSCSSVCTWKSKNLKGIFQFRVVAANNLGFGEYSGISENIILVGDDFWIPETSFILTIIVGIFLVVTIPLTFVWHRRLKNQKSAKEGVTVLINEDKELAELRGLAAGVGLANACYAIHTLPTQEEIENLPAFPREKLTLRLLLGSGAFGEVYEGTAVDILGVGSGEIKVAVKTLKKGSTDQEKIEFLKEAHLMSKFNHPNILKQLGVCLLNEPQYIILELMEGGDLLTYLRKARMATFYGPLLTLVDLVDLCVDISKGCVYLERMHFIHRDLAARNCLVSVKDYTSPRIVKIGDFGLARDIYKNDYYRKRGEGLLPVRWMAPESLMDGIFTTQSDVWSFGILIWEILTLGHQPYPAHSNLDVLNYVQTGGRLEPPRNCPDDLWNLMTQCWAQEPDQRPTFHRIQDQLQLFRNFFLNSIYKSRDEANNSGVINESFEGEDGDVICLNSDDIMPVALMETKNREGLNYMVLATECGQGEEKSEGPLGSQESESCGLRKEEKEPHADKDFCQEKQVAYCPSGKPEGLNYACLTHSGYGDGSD

[5] = biological target: Proto-oncogene tyrosine-protein kinase ROS (Homo sapiens) (UniProt P08922); conditions: at 1 µM
[6] = biological target: Proto-oncogene tyrosine-protein kinase Src (Homo sapiens) (UniProt P12931); conditions: at 0.1 µM
[7] = biological target: Proto-oncogene tyrosine-protein kinase Src (Homo sapiens) (UniProt P12931); conditions: at 1 µM
[8] = biological target: Tyrosine-protein kinase Srms (Homo sapiens) (UniProt Q9H3Y6); conditions: at 0.1 µM
[9] = biological target: Tyrosine-protein kinase Srms (Homo sapiens) (UniProt Q9H3Y6); conditions: at 1 µM
[10] = biological target: Tyrosine-protein kinase SYK (Homo sapiens) (UniProt P43405); conditions: at 0.1 µM
[11] = biological target: Tyrosine-protein kinase SYK (Homo sapiens) (UniProt P43405); conditions: at 1 µM
[12] = biological target: T1, Tyrosine-protein kinase Tec (Homo sapiens) (UniProt P42680); conditions: at 0.1 µM
T1 sequence (whole entry): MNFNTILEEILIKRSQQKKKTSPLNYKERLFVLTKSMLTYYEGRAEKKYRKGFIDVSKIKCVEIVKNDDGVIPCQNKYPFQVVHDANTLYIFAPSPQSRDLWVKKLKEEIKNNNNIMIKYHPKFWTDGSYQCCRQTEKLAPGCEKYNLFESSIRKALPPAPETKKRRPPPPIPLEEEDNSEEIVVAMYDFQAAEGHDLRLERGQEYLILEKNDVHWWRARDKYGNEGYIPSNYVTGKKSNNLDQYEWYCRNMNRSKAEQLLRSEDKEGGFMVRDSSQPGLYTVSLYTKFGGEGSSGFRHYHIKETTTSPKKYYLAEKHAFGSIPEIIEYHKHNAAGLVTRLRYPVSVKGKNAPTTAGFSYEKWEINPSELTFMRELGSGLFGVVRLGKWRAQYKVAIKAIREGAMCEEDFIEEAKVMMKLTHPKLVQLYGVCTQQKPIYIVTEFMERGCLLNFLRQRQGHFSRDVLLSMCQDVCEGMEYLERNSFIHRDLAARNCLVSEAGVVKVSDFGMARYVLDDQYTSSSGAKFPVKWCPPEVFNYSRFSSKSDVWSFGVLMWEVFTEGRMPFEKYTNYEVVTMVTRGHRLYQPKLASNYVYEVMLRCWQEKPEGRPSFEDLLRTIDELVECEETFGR

[13] = biological target: T1, Tyrosine-protein kinase Tec (Homo sapiens); conditions: at 1 µM
[14] = biological target: Angiopoietin-1 receptor (Homo sapiens) (UniProt Q02763); conditions: at 0.1 µM
Sequence of Angiopoietin-1 receptor (Homo sapiens) (Q02763 whole entry): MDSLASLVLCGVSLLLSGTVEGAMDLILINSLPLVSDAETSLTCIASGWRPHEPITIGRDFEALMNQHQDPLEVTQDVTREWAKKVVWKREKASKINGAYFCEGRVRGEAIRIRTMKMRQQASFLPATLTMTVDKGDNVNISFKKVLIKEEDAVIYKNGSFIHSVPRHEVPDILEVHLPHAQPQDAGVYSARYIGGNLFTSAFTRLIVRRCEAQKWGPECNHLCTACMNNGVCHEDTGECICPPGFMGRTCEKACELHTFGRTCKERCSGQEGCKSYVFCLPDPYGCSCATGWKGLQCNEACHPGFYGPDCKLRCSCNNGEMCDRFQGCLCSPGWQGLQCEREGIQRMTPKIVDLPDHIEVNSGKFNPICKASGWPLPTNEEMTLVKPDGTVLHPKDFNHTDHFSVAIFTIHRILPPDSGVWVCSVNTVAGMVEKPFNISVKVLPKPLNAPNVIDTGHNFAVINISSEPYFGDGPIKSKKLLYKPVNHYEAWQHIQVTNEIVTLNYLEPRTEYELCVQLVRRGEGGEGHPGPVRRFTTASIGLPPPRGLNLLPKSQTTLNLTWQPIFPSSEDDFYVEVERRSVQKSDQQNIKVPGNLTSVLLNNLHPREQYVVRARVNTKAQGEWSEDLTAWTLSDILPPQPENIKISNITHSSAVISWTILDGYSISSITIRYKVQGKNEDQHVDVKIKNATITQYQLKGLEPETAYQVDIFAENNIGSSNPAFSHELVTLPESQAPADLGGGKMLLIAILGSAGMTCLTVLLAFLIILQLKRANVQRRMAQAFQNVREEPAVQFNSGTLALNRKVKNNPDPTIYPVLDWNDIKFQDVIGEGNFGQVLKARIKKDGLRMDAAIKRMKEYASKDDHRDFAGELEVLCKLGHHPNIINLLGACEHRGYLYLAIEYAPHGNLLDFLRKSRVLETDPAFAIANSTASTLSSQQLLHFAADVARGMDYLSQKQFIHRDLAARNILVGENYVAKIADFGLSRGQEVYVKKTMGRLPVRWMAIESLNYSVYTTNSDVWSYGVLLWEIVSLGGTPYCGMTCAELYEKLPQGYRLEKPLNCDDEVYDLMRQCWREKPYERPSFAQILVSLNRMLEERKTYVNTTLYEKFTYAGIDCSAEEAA

[15] = biological target: Angiopoietin-1 receptor (Homo sapiens) (UniProt Q02763); conditions: at 1 µM
[16] = biological target: T2, Non-receptor tyrosine-protein kinase TNK1 (Homo sapiens) (UniProt Q13470); conditions: at 0.1 µM
T2 sequence (whole entry): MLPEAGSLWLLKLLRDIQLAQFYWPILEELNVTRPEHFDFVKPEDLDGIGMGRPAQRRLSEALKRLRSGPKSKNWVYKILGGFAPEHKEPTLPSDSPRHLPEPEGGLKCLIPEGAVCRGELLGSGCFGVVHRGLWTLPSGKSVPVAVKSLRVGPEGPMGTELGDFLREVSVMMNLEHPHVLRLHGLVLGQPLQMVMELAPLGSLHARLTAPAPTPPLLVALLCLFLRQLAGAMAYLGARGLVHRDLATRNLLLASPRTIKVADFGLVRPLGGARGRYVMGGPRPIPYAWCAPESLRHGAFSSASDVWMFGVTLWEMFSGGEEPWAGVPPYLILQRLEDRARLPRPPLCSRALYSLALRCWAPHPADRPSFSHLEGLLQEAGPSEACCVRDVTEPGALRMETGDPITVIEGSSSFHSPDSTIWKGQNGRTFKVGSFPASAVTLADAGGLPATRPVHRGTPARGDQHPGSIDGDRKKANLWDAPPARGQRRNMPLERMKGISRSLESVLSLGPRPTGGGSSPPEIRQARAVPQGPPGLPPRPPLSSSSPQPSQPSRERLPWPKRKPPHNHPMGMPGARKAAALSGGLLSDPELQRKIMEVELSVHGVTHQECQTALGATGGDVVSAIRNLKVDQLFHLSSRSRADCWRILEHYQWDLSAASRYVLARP

[17] = biological target: T2, Non-receptor tyrosine-protein kinase TNK1 (Homo sapiens); conditions: at 1 µM
[18] = biological target: Activated CDC42 kinase 1 (Homo sapiens) (UniProt Q07912); conditions: at 0.1 µM
[19] = biological target: Activated CDC42 kinase 1 (Homo sapiens) (UniProt Q07912); conditions: at 1 µM
[20] = biological target: High affinity nerve growth factor receptor (Homo sapiens) (UniProt P04629); conditions: at 0.1 µM;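 note: each value is a mean of replicate percent inhibition readings against TRKA kinase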

Sequence of Macrophage-stimulating protein receptor (Homo sapiens) (Q04912 25-304 limits assumed): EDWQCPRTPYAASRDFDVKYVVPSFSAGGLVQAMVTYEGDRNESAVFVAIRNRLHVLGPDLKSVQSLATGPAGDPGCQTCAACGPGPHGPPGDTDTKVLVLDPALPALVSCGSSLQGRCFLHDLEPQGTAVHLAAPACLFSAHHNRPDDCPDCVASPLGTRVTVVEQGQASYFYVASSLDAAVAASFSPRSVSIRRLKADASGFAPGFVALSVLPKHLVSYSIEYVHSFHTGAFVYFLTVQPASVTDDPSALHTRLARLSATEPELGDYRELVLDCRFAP
Sequence of Macrophage-stimulating protein receptor (Homo sapiens) (Q04912 310-1400 limits assumed): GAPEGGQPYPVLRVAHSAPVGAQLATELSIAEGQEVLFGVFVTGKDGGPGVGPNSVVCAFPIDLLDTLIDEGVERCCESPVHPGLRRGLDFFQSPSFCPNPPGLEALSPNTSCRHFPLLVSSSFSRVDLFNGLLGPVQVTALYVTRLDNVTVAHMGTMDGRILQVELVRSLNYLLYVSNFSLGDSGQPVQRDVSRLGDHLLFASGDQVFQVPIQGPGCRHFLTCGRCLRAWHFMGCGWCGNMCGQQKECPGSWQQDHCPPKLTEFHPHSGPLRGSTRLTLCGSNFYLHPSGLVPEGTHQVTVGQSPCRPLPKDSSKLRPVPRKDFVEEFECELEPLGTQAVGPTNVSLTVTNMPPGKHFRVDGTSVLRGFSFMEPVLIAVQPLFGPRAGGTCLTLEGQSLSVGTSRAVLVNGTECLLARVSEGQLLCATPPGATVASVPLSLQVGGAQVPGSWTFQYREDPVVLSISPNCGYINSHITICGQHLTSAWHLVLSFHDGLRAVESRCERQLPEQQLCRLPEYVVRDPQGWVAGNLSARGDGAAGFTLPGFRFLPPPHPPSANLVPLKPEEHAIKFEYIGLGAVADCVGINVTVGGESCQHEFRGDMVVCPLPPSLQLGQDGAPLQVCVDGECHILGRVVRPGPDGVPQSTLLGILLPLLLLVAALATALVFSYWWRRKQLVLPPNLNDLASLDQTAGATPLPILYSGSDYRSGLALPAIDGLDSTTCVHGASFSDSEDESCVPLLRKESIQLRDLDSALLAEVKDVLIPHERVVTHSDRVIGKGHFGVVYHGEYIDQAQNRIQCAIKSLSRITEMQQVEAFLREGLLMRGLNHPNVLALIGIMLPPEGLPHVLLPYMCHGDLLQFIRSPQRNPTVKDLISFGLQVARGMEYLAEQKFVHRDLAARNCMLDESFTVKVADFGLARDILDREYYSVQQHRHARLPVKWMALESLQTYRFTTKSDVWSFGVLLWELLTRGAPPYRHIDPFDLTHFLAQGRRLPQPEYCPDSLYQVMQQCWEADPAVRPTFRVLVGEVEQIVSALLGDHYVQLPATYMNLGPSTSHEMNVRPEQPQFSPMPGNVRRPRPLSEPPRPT

Structure (SMILES) | inhibition [1] | inhibition [2] | inhibition [3] | inhibition [4] | inhibition [5] | inhibition [6] | inhibition [7] | inhibition [8] | inhibition [9] | inhibition [10] | inhibition [11] | inhibition [12] | inhibition [13] | inhibition [14] | inhibition [15] | inhibition [16] | inhibition [17] | inhibition [18] | inhibition [19] | inhibition [20]
CNC(=O)c1cc(-c2ccc(F)cc2)cc(-c2ccc(S(=O)(=O)N3CCCC3)cc2)c1N | 2.82% | 1.89% | 4.58% | 4.64% | 6.55% | 5.46% | 6.17% | 2.11% | -2.91% | -0.29% | 0.73% | 2.93% | 3.29% | 2.3% | 2.3% | 2.65% | 2.41% | 0.47% | 1.54% | 1.97%
CCn1cc(-c2ccnc3[nH]ccc23)c(-c2cccc(NC(=O)Nc3ccc(OCc4ccccc4)cc3)c2)n1 | 11.9% | -0.2% | 23.8% | 1.33% | 0.45% | 1.17% | 6.43% | -1.11% | -1.61% | -1.9% | -2.75% | -0.28% | 0.98% | -0.17% | 6.2% | 1.05% | 11.2% | -0.68% | 2.63% | -1.48%
COc1cc(/C=N/Nc2ncnc3[nH]ncc23)ccc1O | 80.9% | -1.46% | 17% | 5.97% | 27% | 27.9% | 83.2% | -0.95% | 6.55% | -7.54% | 14.2% | 8.19% | 38.6% | 2.16% | 9.2% | 4.02% | 18.9% | 1.76% | 8.52% | 2.3%
COc1cc2ncn(-c3cc(OCc4ccccc4C(F)(F)F)c(C(=O)N(C)C)s3)c2cc1OC | 23.4% | 1.82% | -1.06% | 1.8% | 2.67% | 0.91% | 3.6% | 1.16% | 1.35% | 4.44% | 1.81% | 0.84% | 2.14% | 1.94% | 3.94% | 8.67% | 48.7% | 0.68% | 7.7% | 1.49%
CCN1CCC(CC(=O)Nc2n[nH]c3nnc(-c4cccc(F)c4F)cc23)CC1 | 6.9% | -3.31% | 1.81% | 1.13% | 3.93% | 5.1% | 0.53% | -0.09% | 0.68% | -0.02% | -2.27% | 0.83% | 2.99% | 1.5% | 10.3% | 1.03% | 4.94% | 0.46% | 1.64% | -1.1%
Clc1ccc(-c2nn3ncccc3c2-c2ccnc(Nc3ccccc3)n2)cc1 | 42.2% | -2.2% | 4.63% | 4.17% | 9.1% | 6.5% | 39.3% | 1.99% | 5.97% | -4.66% | 2.04% | 2.78% | 15.2% | 3.84% | 18.5% | -6.06% | 11.2% | 0.77% | 4.09% | 3.46%
O=S(=O)(CCNCc1ccc(-c2ccc3ncnc(Nc4ccc(OCc5cccc(F)c5)c(Cl)c4)c3c2)o1)c1ccccc1 | 15.4% | 1.71% | 2.9% | 4.44% | 6.24% | 9.13% | 8.52% | -1.84% | -3.16% | -4.56% | -4.14% | 1.85% | 5.02% | 5.73% | 8.7% | 4.16% | 22.3% | 2.38% | 1.4% | 2.46%
CC(C)(CO)CNC(=O)c1ccc2c(c1)/C(=N/Nc1ccc(S(N)(=O)=O)cc1)C(=O)N2 | 56.3% | 3.52% | 2.41% | 0.74% | 3.7% | 5.77% | 34.2% | -0.93% | 0.39% | 0.61% | -2.05% | 0.59% | 5.32% | -0.74% | 0.79% | 0.66% | 10.3% | -0.56% | 0.03% | 1.4%
CCn1c(-c2nonc2N)nc2c(C#CC(C)(C)O)ncc(OC3CCNCC3)c21 | 17.1% | -2.24% | 0.48% | 7.34% | 6.9% | 7.32% | 11.4% | 0.02% | 1.37% | 2.08% | 1.12% | 5.92% | 3.33% | 4.81% | 7.95% | 1.33% | 0.26% | 0.61% | 1.17% | 2.16%
CS(=O)(=O)CCNCc1coc(-c2ccc3ncnc(Nc4ccc(OCc5ccccc5)cc4)c3c2)c1 | 8.25% | -5.7% | 2.31% | 4.75% | 4.27% | 8.85% | 10.9% | 3.44% | 3.19% | 2.29% | 3.66% | 4.07% | 6.39% | 3.15% | 4.19% | 4.53% | 7.58% | 1.22% | 2.21% | 1.72%
N#Cc1c(NC(=O)c2ccc(F)cc2)sc2c1CCCC2 | 7.62% | 1.04% | 2.12% | 0.38% | 4.13% | 4.79% | 1.56% | -1.11% | -0.62% | -2.1% | -0.64% | 1.75% | 1.25% | 1.49% | 2.44% | -1.86% | 2.53% | 0.23% | 0.89% | 0.08%
CCN(CC)S(=O)(=O)c1ccc(OC)c(Nc2ncc(-c3ccccc3)o2)c1 | 35.7% | 4% | -1.9% | 1.91% | 19% | 9.87% | 56.4% | 1.97% | 3.53% | 0.84% | -0.04% | 2.99% | 11.9% | 4.38% | 14% | 15.6% | 72.1% | -0.01% | 1.62% | 4.25%
COc1cccc(-n2ncc3c(N/N=C/c4ccc(F)cc4)ncnc32)c1 | 18.6% | 3.4% | 13.7% | 3.85% | 8.02% | 14.6% | 49.2% | -1.01% | 3.9% | -4.34% | -3.59% | 5% | 9.02% | 2.18% | 5.99% | 5.45% | 12.4% | 1.52% | 3.5% | 4.72%
